# Assay results from PubChem BioAssay AID488969 (Vanderbilt High Throughput Screening Facility, 2010).
# Over roughly 110,000 compounds, “z-score” has its median near -0.1; the highest 2% begin near 2. What follows is part of a selection rich in the highest values, with near analogues and random picks from the rest. The source made the active and inactive calls.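 How the source made its calls: active means z-score in the third read window above 3 or below -3; inactive means the rest.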
# Target: Metabotropic glutamate receptor 8 (Rattus norvegicus) (UniProt P70579)
# Sequence (P70579 whole entry, looked up): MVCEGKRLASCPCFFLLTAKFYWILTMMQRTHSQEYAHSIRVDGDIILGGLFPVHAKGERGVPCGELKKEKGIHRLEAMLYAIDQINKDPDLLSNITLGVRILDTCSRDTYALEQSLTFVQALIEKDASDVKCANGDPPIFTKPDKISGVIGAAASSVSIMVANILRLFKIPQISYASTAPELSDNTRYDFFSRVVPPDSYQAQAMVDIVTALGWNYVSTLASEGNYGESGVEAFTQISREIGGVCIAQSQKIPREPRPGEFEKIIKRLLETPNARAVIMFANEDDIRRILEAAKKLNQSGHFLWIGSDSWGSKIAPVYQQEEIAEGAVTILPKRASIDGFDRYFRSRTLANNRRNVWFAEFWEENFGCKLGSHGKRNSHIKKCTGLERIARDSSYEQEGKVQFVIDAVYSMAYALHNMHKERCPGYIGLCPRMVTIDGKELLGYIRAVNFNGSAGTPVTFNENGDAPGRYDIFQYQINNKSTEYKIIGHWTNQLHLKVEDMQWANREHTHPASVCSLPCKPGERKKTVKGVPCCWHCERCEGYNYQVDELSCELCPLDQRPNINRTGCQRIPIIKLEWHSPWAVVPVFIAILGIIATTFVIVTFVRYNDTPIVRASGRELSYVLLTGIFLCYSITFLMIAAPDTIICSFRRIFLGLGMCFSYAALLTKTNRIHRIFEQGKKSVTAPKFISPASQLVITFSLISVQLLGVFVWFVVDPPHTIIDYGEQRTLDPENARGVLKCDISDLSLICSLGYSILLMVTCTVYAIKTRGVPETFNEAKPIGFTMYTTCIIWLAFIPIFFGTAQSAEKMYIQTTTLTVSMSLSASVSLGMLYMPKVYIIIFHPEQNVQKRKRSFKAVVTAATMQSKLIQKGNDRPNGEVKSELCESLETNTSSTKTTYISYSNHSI
# Assay: rat mGluR8 modulators via GIRK flux, primary screen, cell-based, thallium flux, HTS (AID 488969)
# Conditions: HEK293 rat mGluR8, GIRK (G protein-gated inwardly rectifying potassium channel) thallium flux, FluoZin2; at 10 µM; stronger effect = higher value; submaximal glutamate (EC20) added with thallium
row,SMILES,z-score
1,O=C(CCC(=O)N1CCc2ccccc21)N1CCc2ccccc21,-0.329
2,O=C(Cn1c(C(F)(F)F)nc2ccccc21)OCC(=O)c1c[nH]c2ccccc12,-0.594
3,CC(C)CCNC(=S)Nc1ccc([N+](=O)[O-])cc1,1.2
4,Cc1cccc(N(C(=O)c2sc(C)nc2C)C(C(=O)NCc2ccco2)c2ccccc2)c1 (centres undefined),-1.18
5,CCCCn1c(CN(Cc2ccccc2)Cc2ccccc2)nc2c1c(=O)n(C)c(=O)n2C,3.38 (active)
6,CCOC(=O)C1CCCN(C(=O)c2cc3c(C)nc4ccccc4c3o2)C1 (centres undefined),-0.243
7,C=CCNCCCOc1ccc(C)cc1Br,0.425
8,CCOc1ccc(-n2nnnc2SCC(=O)N2CCOCC2)cc1,-0.126
9,Cc1ccc(S(=O)(=O)NCC(C)NS(=O)(=O)c2ccc(C)cc2)cc1 (centres undefined),2.8
10,COc1ccc(N2C(=O)/C(=C/c3cccnc3)NC2=S)cc1,-0.439
11,CCOCCOc1nc2c(c(=O)n(C)c(=O)n2C)n1CCc1ccccc1,-0.18
12,Cc1cc(=O)n2[nH]c(-c3ccccc3)cc2n1,-0.312
13,CCOC(=O)C1=C(C)NC(=O)NC1c1ccc(OC)c(CN2CCOCC2)c1 (centres undefined),0.00374
14,CCOc1c2ccc(C(=O)NCc3cc(C(F)(F)F)cc(C(F)(F)F)c3)cc2nn1C,0.112
15,COc1cc2c(cc1OC)C(C(=O)NCCN1CCOCC1)C1c3ccccc3CCN1C2=O (centres undefined),-1.12
16,CC(C)CC(=O)CN1C(=O)C2(OCCO2)c2ccccc21,6.5 (active)
17,O=C1c2ccccc2NC(c2cccc(Cl)c2)N1N=C1CCCCCC1 (centres undefined),-0.359
18,COc1ccc(C)cc1NC(=O)CSc1nnc(-c2ccccn2)n1Cc1ccco1,0.359
19,CCn1cc(C(=O)O)c(=O)c2cc(F)c(N/N=C/c3ccccc3)cc21,-0.559
20,COc1ccc(S(=O)(=O)N(CCc2ccccc2)CC(=O)O)cc1,2.73
21,Cc1ccc2nc(SCC(=O)Nc3ccc4c(c3)OCCO4)[nH]c2c1,-0.404
22,C(=C\c1ccccc1)/CSc1nnc(-c2ccccc2)n1Cc1ccco1,-0.701

row,SMILES,z-score
1,Cc1cccc(NC(=S)NNC(=O)c2csc3c2CCCC3)c1,14 (active)
2,CCOC(=O)c1c(CN2CCN(Cc3ccccc3)CC2)n(C)c2cc(Br)c(OC)cc12,0.132
3,Cc1cc(C(F)F)n2nc(C(=O)Nc3ccc(S(=O)(=O)N4CCCC4)cc3)nc2n1,-0.187
4,O=c1[nH]c(SCCOc2ccccc2)nc2ccccc12,-0.359
5,COc1ccnc(N2CCN(c3ccccc3)CC2)c1C#N,0.0026
6,Cc1nn(-c2cccc(Cl)c2)c2c1C(c1cccnc1)C(C#N)=C(N)O2 (centres undefined),0.0248
7,COc1ccccc1NC(=O)c1ccc(S(=O)(=O)N2CCCC2)cc1,3.99 (active)
8,CC(C)COP(=O)(c1ccc(N(C)C)cc1)C(Nc1ccccc1)c1ccccc1 (centres undefined),-0.803
9,CCOC(=O)c1[nH]cnc1C(=O)NC1CCCCC1,-0.225
10,CCN(CC)CC(O)COc1ccc2c(c1)OCO2 (centres undefined),-0.199
11,N#CC1=C(S)N=C(N)C(c2nc(-c3ccccc3)cs2)C12CCCC2 (centres undefined),0.271
12,COc1ccc(CNC(=S)Nc2ccc(OC)cc2)cc1,0.711
13,COc1c(C)cccc1C(=O)Nc1cc(-c2nn3c(C)nnc3s2)ccc1C,-1.6
14,O=C1c2ccccc2C(Nc2ccc3c(c2)OCCO3)N1c1ccccn1 (centres undefined),0.814
15,CC(Sc1nnc(-c2ccc(Cl)cc2Cl)n1Cc1ccccc1)C(=O)Nc1nccs1 (centres undefined),-1.54
16,O=C(NCCO)NC(=S)c1ccccc1,-0.169
17,CN(C)S(=O)(=O)c1cccc(C(=O)NC2CCCc3ccccc32)c1 (centres undefined),-0.104
18,Cc1cc(C)[n+]2n1C(=O)C(c1ccccc1)=C2[O-],2.57
19,COc1ccc(/C=C/C(=O)NCc2c(C)nn(C)c2C)cc1COc1ccc(Br)cc1,-0.131
20,COCCN=c1scc(-c2cc(OC)ccc2OC)n1/N=C/c1c[nH]c2ccccc12,-0.343
21,CC(=O)Nc1ccccc1Nc1cc(C#N)c(C#N)cc1[N+](=O)[O-],-0.00232
22,CN(C)CC/C=C1/c2ccccc2Sc2c(O)cc(Cl)cc21,1.62

row,SMILES,z-score
1,O=C(COc1cccc(Br)c1)NN=C1c2ccccc2-c2ccccc21,0.184
2,C=CCN(CC=C)S(=O)(=O)c1ccc(NC(=S)NC(=O)/C=C/c2ccc(C)cc2)cc1,-0.0815
3,O=C(Cc1ccccc1)NC(NNc1ccccc1)(C(F)(F)F)C(F)(F)F,-0.447
4,Cc1onc(-c2ccccc2Cl)c1C(=O)NCc1ccccc1,0.341
5,COC(=O)c1ccc(CSc2nnc(NC(=O)C3CC(=O)N(c4ccc5c(c4)OCCO5)C3)s2)cc1 (centres undefined),0.162
6,CCOC(=O)C1=C(N)c2ccccc2CC1C(C)C (centres undefined),-0.175
7,CCN1CCCC1CNc1ncnc2c1[nH]c1ccc(F)cc12 (centres undefined),2.55
8,CC(C)c1cc(C(F)(F)F)n2nc(C(=O)Nc3ccc4c(c3)OCO4)cc2n1,4.57 (active)
9,COc1ccc(N2CCN(CCNC(=O)Nc3ccc(Cl)cc3)CC2)cc1,0.451
10,COc1ccccc1Nc1nnc(SCC(=O)NC(=O)Nc2ccc3c(c2)OCCO3)s1,-0.138
11,Cc1nc(-c2ccccc2)sc1-c1n[nH]c(=S)n1C,0.154
12,CCCCCCC(=O)NC(Nc1ccc(S(N)(=O)=O)cc1)C(Cl)(Cl)Cl (centres undefined),-0.259
13,O=C(CN1CCN(Cc2ccccc2)CC1)Nc1cccc(C(F)(F)F)c1,7.94 (active)
14,CCOC(=O)c1cc2nc(-c3ccco3)cc(C(F)(F)F)n2n1,-1.72
15,Cn1cc(CN2CCc3ccccc3C2)c2ccccc21,0.58
16,CCN(CC)c1ccc(C(=O)O)cc1,-0.133
17,O=C(c1ccccc1CCc1ccccc1)N1CCN(c2ccccn2)CC1,2.38
18,O=C(N/N=C/c1ccc(Cl)cc1Cl)Nc1ccccc1,-0.276
19,CC(=O)N1CCN(CC(O)COc2ccc(OCc3ccccc3)cc2)CC1 (centres undefined),0.0259
20,CC1=NN(C(=S)Nc2ccccc2)C(c2ccccc2)C1 (centres undefined),0.129
21,COC(=O)c1ccccc1NC(=O)c1cn(-c2ccc(C)c(C)c2)c(=O)c2ccccc12,0.0214
22,CON(c1nc(Cl)nc(N(C)C)n1)S(=O)(=O)c1ccccc1Cl,2.79

row,SMILES,z-score
1,O=C(COc1ccc(Cl)cc1Cl)Nc1noc2ccccc12,12.9 (active)
2,Cc1cc(S(=O)(=O)NCC(=O)O)ccc1F,0.254
3,COC(=O)c1ccc(C(=O)NC(=S)Nc2nc3c(s2)CC(C)CC3)cc1 (centres undefined),0.17
4,CCCOc1ccc(N2C(=O)CC(SC(=NC)Nc3ccc(F)cc3)C2=O)cc1 (centres undefined),-0.0553
5,O=C(NCC(=O)N(c1ccccc1)C(C(=O)NC1CCCC1)c1ccncc1)c1ccco1 (centres undefined),-0.115
6,COc1ccc(-c2cc(-c3ccc(F)cc3)nc(N3CCN(C)CC3)n2)cc1,0.083
7,O=C(O)CCSc1nc2ccccc2n1CCOc1ccccc1,0.105
8,Cc1nc2oc3ccccc3c(=O)c2c(=O)n1Cc1ccccc1,1.14
9,CCOc1ncccc1C(=O)OCC(=O)N1CC(=O)Nc2ccccc21,2.36
10,CC(=O)Oc1ccc2oc(=O)c3c(c2c1)CCCN3C(=O)CN1CCN(c2ncccn2)CC1,-0.26
11,O=C(CSc1nc2ccccc2c(=O)n1Cc1ccco1)NCc1ccco1,-0.352
12,C=CCC1(O)CC(c2ccco2)NC(c2ccco2)C1CCC (centres undefined),1.08
13,Cc1ccnc(NC(=S)NC(=O)/C=C/c2ccccc2)c1,-0.0726
14,CCOC(=O)CN1C(=O)C(C)(C)Oc2ccc(C(=O)Nc3ccccc3OC)cc21,2.42
15,O=c1c2cc(Cl)ccc2[nH]c(=S)n1Cc1ccco1,16.1 (active)
16,O=C(Cn1nc(-c2ccc(Cl)cc2)c2ccccc2c1=O)Nc1cccnc1,-0.258
17,CC(C)C(=O)Nc1ccc(NC(=O)c2cc3ccccc3o2)cc1,-0.885
18,Cn1nnnc1SCC(=O)Nc1ccccc1C(=O)NC1CC1,0.311
19,COc1ccc(Cl)cc1NC(=O)CS(=O)(=O)c1cccc2nsnc12,0.107
20,CC1CCN(CCCNC(=O)c2cc3c(=O)n(C)c4ccccc4c3n2C)CC1,2.7
21,CCc1ccc(NC(=O)CSc2nc3ccccc3c(=O)n2CCCC(=O)N2CCCC2)cc1,-0.305
22,CCc1ccc(S(=O)(=O)NCCc2csc(-c3cccnc3)n2)s1,-0.459

row,SMILES,z-score
1,O=CN1CCN(C(C(=O)NC2CCCC2)c2ccc(Cl)cc2)CC1 (centres undefined),0.0147
2,CN1CCN(CCC(=O)Nc2ccc3c(c2)OCO3)CC1,0.213
3,CCNC(=S)NN=C1CCC(C(C)(C)C)CC1 (centres undefined),0.883
4,O=C(Nc1ccc2c3c(cccc13)CC2)c1ccco1,0.0277
5,CC(C)CC(=O)Nc1ccc(C(=O)NNC(=O)C(c2ccccc2)c2ccccc2)cc1,-0.258
6,CCCSc1nnc(-c2c[nH]c3ccccc23)n1C,0.341
7,CC1CC(C)CN(Cc2nc(N)nc(Nc3ccc4ccccc4c3)n2)C1 (centres undefined),3.66 (active)
8,Cc1ccccc1N=C1NC(=O)CS1,0.516
9,Cc1ccc(OCC(=O)Nc2cc(S(=O)(=O)N3CCCCC3)ccc2C)c([N+](=O)[O-])n1,-0.377
10,C/C(CC(=O)NC(C)C)=N\NC(=O)COc1cc(C)c(Br)cc1Br,6.24 (active)
11,C=CCc1c(C)nc(SC)nc1Nc1ccccc1,-0.563
12,S=C(Nc1ccc(Oc2ccccc2)cc1)NC1CCCC1,7.92 (active)
13,Cc1nc2ccccc2nc1OCC(=O)N1CCN(c2ccccc2)CC1,-0.273
14,O=Cc1cccn1Cc1ccc(Cl)cc1Cl,-0.152
15,CC1CCN(CCCn2c(=S)[nH]c3ccccc3c2=O)CC1,0.0115
16,CCCN1C(=O)/C(=C/c2ccc(C)s2)NC1=S,13.9 (active)
17,S=C(NCc1ccco1)N/N=C/c1ccccc1Cl,2.22
18,COc1cccc(OCC(=O)N(Cc2nc(-c3ccc(Cl)cc3)no2)C(C)C)c1,0.0492
19,COc1ccc(CC(=O)n2c(CC#N)nc3ccccc32)cc1OC,0.0175
20,CCOC(=O)c1ccc(COC(=O)c2nonc2N)cc1,-0.0847
21,COc1cnc(-c2ccccn2)nc1Sc1ccc(Cl)cc1,-0.328
